In the library only some 2.3% were active in any assay of this set; here they are far more common.
CHO-K1 Ca antag: M1 antagonist counterscreen hit in parental CHO-K1 cells; ATP-induced calcium, Fluo-8 fluorescence; inhibition, % at 3 µM; 360,000 compounds, 0.6% hits;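 active = inhibition above a per-plate cutoff, the plate's mean sample inhibition plus 3 SD, cut at about 24% in these data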;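 note: 0% = DMSO plus EC80 ATP and 100% = DMSO alone without ATP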
CHRM1 PAM: human M1 muscarinic receptor positive allosteric modulators, primary screen, CHO-K1 cells, Fluo-8 calcium fluorescence, 1536-well; Muscarinic acetylcholine receptor M1 (Homo sapiens), P11229; CHO-K1 hM1, ACh EC20; 0% = ACh EC20, 100% = maximal ACh; AID 588819, 2011; activation, % at 3 µM; 360,000 compounds, 0.088% hits; in the data active = activation above about 19%, passing the limit was not always enough
Target sequence (P11229 whole entry, looked up): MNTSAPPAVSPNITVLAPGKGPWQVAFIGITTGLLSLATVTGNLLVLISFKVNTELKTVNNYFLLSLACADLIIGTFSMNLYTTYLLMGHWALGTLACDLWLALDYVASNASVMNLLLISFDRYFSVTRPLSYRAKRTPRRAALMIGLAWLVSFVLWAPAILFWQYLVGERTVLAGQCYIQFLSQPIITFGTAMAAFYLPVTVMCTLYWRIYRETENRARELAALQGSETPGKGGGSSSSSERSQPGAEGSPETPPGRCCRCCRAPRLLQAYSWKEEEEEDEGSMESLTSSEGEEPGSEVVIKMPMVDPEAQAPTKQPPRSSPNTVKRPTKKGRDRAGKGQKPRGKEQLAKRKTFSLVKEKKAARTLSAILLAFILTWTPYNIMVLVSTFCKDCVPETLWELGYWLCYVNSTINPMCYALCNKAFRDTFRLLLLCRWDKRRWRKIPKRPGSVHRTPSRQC
M1 ag: human M1 muscarinic receptor agonists, primary screen, Fluo-8 calcium fluorescence, CHO-K1 cells, HTS; Muscarinic acetylcholine receptor M1 (Homo sapiens), P11229; CHO-K1 hM1, agonist mode; 0% DMSO, 100% acetylcholine EC100; activation, % at 3 µM; 360,000 compounds, 0.33% hits;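 active = activation above the run's mean compound activation plus 3 SD, cut at about 16% in these data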;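 note: peak over basal fluorescence ratio within a 140 s kinetic read after compound addition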
M1 ag parental: counter-screen for M1 agonists: effect in parental CHO-K1 cells. 360,000 compounds, 0.48% hits. Fluo-8 calcium fluorescence; scaled to maximal ATP response, vehicle zero. activation, % at 3 µM; in the data active = activation above about 15%;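 note: untransfected CHO-K1 host cells lacking M1 receptor as counterscreen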
M1 PAM parental: nonselective calcium activators in parental CHO-K1 cells, primary screen, counter-screen for M1 PAM project, cell-based, Fluo-8 calcium fluorescence, full deck, 1536-well; activation, % at 3 µM; ATP EC20; 0% at ATP EC20, 100% at ATP max; 360,000 compounds, 0.02% hits;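 active = activation above the run cutoff, the mean activation of all test compounds plus 3 SD, cut at about 40% in these data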;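 note: peak over basal fluorescence ratio in a 140 s read after ATP addition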
CHRM1 antagonist: human M1 muscarinic receptor antagonists, primary screen, CHO-K1 cells, Fluo-8 calcium fluorescence, 1536-well | 360,000 compounds, 1.3% hits | inhibition, % at 3 µM | CHO-K1 hM1, ACh EC80 antagonist;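 active = percent inhibition above its own plate's cutoff, namely the mean of that plate's compound wells plus 3 SD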;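 note: peak over basal fluorescence ratio during 140 s after agonist addition; 0% = ACh EC80 plus DMSO and 100% = DMSO alone without agonist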
Starred values were filed as active, the others as inactive; . = not tested or not shown.

SMILES | CHO-K1 Ca antag | CHRM1 PAM | M1 ag | M1 ag parental | M1 PAM parental | CHRM1 antagonist
COc1ccccc1CNC(=O)CCCNC(=O)Cn1cnc2sc(C)c(C)c2c1=O | -10.7 | 6.9 | -7.7 | 1.0 | -0.3 | -2.6
CN1CCN(c2ncccc2S(=O)(=O)N2CCCCC2)CC1 | 19.2 | -22.0 | -4.8 | 0.4 | -9.8 | 98.8*
CCc1cc2c(N=Nc3c(O)[nH]c4ccccc34)ncnc2s1 | -3.8 | 3.0 | -8.3 | -0.1 | 15.8 | -6.8
CCOc1ccc(NS(=O)(=O)c2ccc(C(=O)NCc3ccncc3)cc2)cc1 | -9.7 | 14.0 | 12.0 | 7.4 | 27.9 | -7.6
Cc1ccc(S(=O)(=O)NCC(=O)NC2CC2)cc1 | 0.6 | -4.4 | -1.4 | -0.2 | -2.4 | 21.2
COC(=O)c1sccc1S(=O)(=O)Nc1ccc(C(O)(C(F)(F)F)C(F)(F)F)cc1 | 8.4 | -32.5 | 66.4* | 60.6* | 3.3 | 38.7*
CCCCN1CCc2[nH]c(=S)[nH]c(=O)c2C1 | -23.5 | 24.6* | -2.6 | 0.7 | 32.1 | -19.8
CCOc1ccc2nc(SCC(=O)NCc3ccc(S(N)(=O)=O)cc3)[nH]c2c1 | 9.6 | 15.8 | 5.5 | -0.1 | -16.8 | -5.1
CCn1ccnc1CN1CCc2c([nH]c3ccccc23)C1C(C)(C)C (stereo not drawn) | 11.6 | -13.1 | -13.5 | 22.8* | 15.2 | 5.3
COC(=O)C1CCCCN1C(=O)c1cc(COc2cccc3cnccc23)on1 (stereo not drawn) | 28.1* | -14.9 | 0.9 | 15.3* | -22.3 | 42.9*
CCSc1nc2sc3c(c2c(=O)n1-c1ccccc1)CCN(C)C3 | -1.5 | -16.9 | -8.1 | 0.7 | 5.9 | 22.3
Cc1cc(C(=O)NCc2ccc3c(c2)OCO3)ccc1[N+](=O)[O-] | -12.3 | 3.6 | 4.3 | 22.5* | 8.1 | -1.9
COc1ccc(NS(=O)(=O)c2cccc(C(=O)NCC(c3ccccc3OC)N3CCCC3)c2)cc1 (stereo not drawn) | -7.2 | -24.7 | -6.2 | 1.9 | 7.7 | 81.8*
O=S(=O)(NCC1(N2CCOCC2)CCCCC1)c1ccc(Cl)cc1C(F)(F)F | -6.4 | 0.5 | -4.0 | -0.2 | -2.9 | -1.2
CC(C)(C)C(=O)NC1CC2CCCC(C1)N2C(=O)Nc1ccccc1 (stereo not drawn) | 21.6 | 11.4 | -8.0 | -0.2 | -0.2 | -17.8
CC(NC(=O)Nc1ccc([N+](=O)[O-])cc1)C(c1cccs1)N1CCCC1 (stereo not drawn) | 12.2 | -4.4 | 15.6 | 25.1* | 2.0 | 6.9
O=[N+]([O-])c1ccc(Oc2c(F)c(F)nc(N3CCCC3)c2F)cc1 | 13.3 | -12.5 | -4.8 | 11.1 | -5.1 | 27.8*
Cn1c(CC(=O)NNC(=O)c2cccnc2)nc2ccccc21 | -17.5 | 16.0 | -1.9 | 0.4 | 19.0 | -16.4
CC(Oc1ccccc1)C(=O)Nc1ccc(F)c(S(=O)(=O)N2CCOCC2)c1 (stereo not drawn) | 10.0 | -7.8 | -1.0 | 1.1 | -6.9 | 11.8
CC(C)=CCc1cc(-c2oc3cc(O)cc(O)c3c(=O)c2O)ccc1O | 0.0 | 2.3 | -12.8 | 0.5 | -9.2 | 5.2
CCC(=O)Nc1nc(-c2ccc3c(c2)CC(C)N3S(C)(=O)=O)cs1 (stereo not drawn) | -0.2 | -1.1 | -5.0 | 4.3 | 10.7 | -2.1
Cc1n[nH]c(=O)c2c(NC(=O)CSc3nn(-c4ccccc4)c(=S)s3)oc(C)c12 | 1.5 | 2.3 | -3.0 | -0.2 | 8.0 | -3.9
CC(C)(C)OC(=O)NCCCCCNC(=O)c1nc[nH]c1C(=O)NCCCCCNC(=O)OC(C)(C)C | 17.5 | -22.8 | -0.7 | 10.8 | -21.8 | 43.9*
CC(=O)CC(c1ccccc1)S(=O)(=O)c1ccc(C)cc1 (stereo not drawn) | 9.4 | -3.7 | -2.2 | 0.2 | -6.4 | 26.5*
Cc1ccc2nc(NC(=O)C3CCN(S(=O)(=O)c4cc([N+](=O)[O-])ccc4Cl)CC3)sc2c1 | 25.2* | -16.9 | -8.8 | 4.6 | 13.2 | 28.2
SMILES | CHO-K1 Ca antag | CHRM1 PAM | M1 ag | M1 ag parental | M1 PAM parental | CHRM1 antagonist
O=C(NCc1ccccc1Cl)[C@H]1CCCN1C(=O)[C@H]1CCCN1C(=O)c1cccc2ccccc12 | -0.3 | . | . | 16.1* | 2.5 | .
Cc1ccccc1NS(=O)(=O)c1ccc(C(=O)N2CCN(c3ccccn3)CC2)cc1 | -5.8 | -20.2 | -3.6 | 10.5 | 9.1 | 29.8
CCOC(=O)c1csc(N)n1 | -8.9 | 9.2 | -5.2 | 3.2 | 17.9 | -10.5
CCOC(=O)C1CCCN(CC(O)COc2ccc(OC)cc2C(C)(C)C)C1 (stereo not drawn) | -9.9 | -29.7 | 60.0* | 0.5 | 18.0 | 32.4*
O=C(Nc1nnc(S(=O)(=O)N2CCCCCC2)s1)c1ccccc1F | 1.2 | -16.5 | 0.3 | 4.2 | -10.3 | 30.6*
CC(C)(C)c1ccc(S(=O)(=O)NNC(=O)C2CCN(Cc3cccc(F)c3)CC2)cc1 | -5.1 | 6.3 | -4.7 | 22.8* | 24.7 | -0.8
Cc1ccc(S(=O)(=O)N(C)C[C@@H]2OCCCC[C@H](C)Oc3ccc(NC(=O)Nc4ccc(F)cc4)cc3C(=O)N([C@H](C)CO)C[C@H]2C)cc1 | 25.7* | -5.3 | -4.4 | -0.7 | -7.8 | 0.4
CC(=O)c1cc2ccccc2oc1=O | -21.1 | 7.0 | -4.2 | 0.2 | 12.5 | -7.1
CC1(C)OC(=O)C2=C(C[C@@H](C3CCCC3)O[C@H]2CCc2cccc(Cl)c2)O1 | -13.0 | . | . | 0.1 | 6.7 | .
O=C(C1CCN(S(=O)(=O)c2cccc3cccnc23)CC1)N1CCn2c1nc1ccccc12 | -3.2 | -1.3 | 42.6* | 2.2 | 10.4 | 10.8
O=C(c1ccc(Cl)cc1)C1CCCN(Cc2ccc(Oc3ncccn3)cc2)C1 (stereo not drawn) | -0.7 | -23.3 | -4.7 | 1.4 | -6.8 | 62.3*
CCC(C(=O)N1CCN(c2ncccn2)CC1)c1ccccc1 (stereo not drawn) | -11.2 | 12.1 | -4.0 | 1.4 | 18.4 | 27.3*
COc1ccc(F)c(CN(C)CC2CCCN(CCc3ccc(F)cc3)C2)c1 (stereo not drawn) | 1.9 | -24.7 | -8.3 | 0.6 | 10.5 | 33.1*
Cc1ccc(C(=O)Nn2c(N)c(S(=O)(=O)c3ccc(C)cc3)c3nc4ccccc4nc32)cc1 | 4.5 | 0.0 | 5.4 | -0.4 | 1.6 | 20.4*
O=C(O)CCC(=O)Nc1ccc(Sc2ccc([N+](=O)[O-])cc2)cc1 | 6.1 | -6.2 | -4.7 | -0.1 | -6.4 | 6.1
COc1cc(/C=C2\SC(=S)N(c3cccnc3)C2=O)ccc1O | 1.7 | 0.7 | 13.0 | 18.1* | 6.6 | 4.5
CCn1ncc(CN2CCCC(C(=O)c3cccc(OC(C)C)c3)C2)c1C (stereo not drawn) | 9.1 | -26.5 | -8.9 | 0.5 | -5.3 | 98.1*
CCc1nc2c(OCc3cc(Cl)cc(Cl)c3)cccn2c1N(C)C(=O)c1cccc(OC)c1 | -14.3 | -16.2 | -6.9 | 0.6 | 4.6 | -0.3
